# Results taken from paper PMC12820563, “FoxP3 forms a head-to-head dimer in vivo and stabilizes its multimerization on adjacent microsatellites”.
# Whole data set: some 16,000 sequences, median “rpm ratio (pull-down/input)” near 0.5, cut for the highest 2% near 5.5. The sample holds the highest values, similar sequences and a random draw of the others, so the mix is not that of the screen.
# Target: T1, MBP-FoxP3dN (Mus musculus, UniProt Q99JB6 188-423)
# T1 sequence: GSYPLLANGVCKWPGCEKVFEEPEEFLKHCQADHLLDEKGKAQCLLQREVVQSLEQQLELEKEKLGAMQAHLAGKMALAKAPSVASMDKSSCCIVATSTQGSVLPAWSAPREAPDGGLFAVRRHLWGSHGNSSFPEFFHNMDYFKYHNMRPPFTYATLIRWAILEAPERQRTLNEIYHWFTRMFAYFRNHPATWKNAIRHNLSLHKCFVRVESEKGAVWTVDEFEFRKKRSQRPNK
# Assay: PD-seq (MBP pull-down with sequencing); 20 mM Tris-HCl pH 7.5, 100 mM NaCl, 1.5 mM MgCl2, 0.4 uM protein, 0.1 uM dsDNA library, 30 min, room temperature, amylose pull-down; high values mean tight binding
# Details: protein: recombinant; tags: His6-MBP; chain copies: 2; dsDNA, one strand shown
# Outline: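 Binding is reads-per-million enrichment of pull-down over input, with replicates pooled. It comes from 30 min room-temperature incubation in Tris pH 7.5 buffer with NaCl and MgCl2 of 0.4 µM His6-MBP-tagged, N-terminally truncated mouse FoxP3 or FoxP1 fragment from E. coli with 0.1 µM Klenow-filled degenerate double-stranded DNA library, followed by amylose resin capture, three washes and Illumina sequencing of the released DNA.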
row,Sequence,binding signal
1,GATGATTGTTCTCCCAGCTGATGAATTGGGTGAGTCGAGTAAACAAATTTTCCTAATCTTTCTGTTCAAGCGCCATCTAC,0.443 RPM ratio (pull-down/input)
2,GATGATTGTTCTCCCAGCTGATGAATTGTAGCGGTCGAGTAAACAAATTTTCCTAATCTTTCTGTTCAAGCGCCATCTAC,0.618 RPM ratio (pull-down/input)
3,GATGATTGTTCTCCCAGCTGATGAATTTGGTAACTCGAGTAAACAAATTTTCCTAATCTTTCTGTTCAAGCGCCATCTAC,1.38 RPM ratio (pull-down/input)
4,GATGATTGTTCTCCCAGCTGATGAATTGTTTTTTTCGAGTAAACAAATTTTCCTAATCTTTCTGTTCAAGCGCCATCTAC,4.84 RPM ratio (pull-down/input)
5,GATGATTGTTCTCCCAGCTGATGAATTGTCCTCCTCGAGTAAACAAATTTTCCTAATCTTTCTGTTCAAGCGCCATCTAC,0.37 RPM ratio (pull-down/input)
6,GATGATTGTTCTCCCAGCTGATGAATTATAAGATTCGAGTAAACAAATTTTCCTAATCTTTCTGTTCAAGCGCCATCTAC,0.351 RPM ratio (pull-down/input)
7,GATGATTGTTCTCCCAGCTGATGAATTGTATTTGTCGAGTAAACAAATTTTCCTAATCTTTCTGTTCAAGCGCCATCTAC,6.43 RPM ratio (pull-down/input)
8,GATGATTGTTCTCCCAGCTGATGAATTACGCATCTCGAGTAAACAAATTTTCCTAATCTTTCTGTTCAAGCGCCATCTAC,7.33 RPM ratio (pull-down/input)
9,GATGATTGTTCTCCCAGCTGATGAATTACGAGGTTCGAGTAAACAAATTTTCCTAATCTTTCTGTTCAAGCGCCATCTAC,0.392 RPM ratio (pull-down/input)
10,GATGATTGTTCTCCCAGCTGATGAATTTTGTCCGTCGAGTAAACAAATTTTCCTAATCTTTCTGTTCAAGCGCCATCTAC,0.813 RPM ratio (pull-down/input)
11,GATGATTGTTCTCCCAGCTGATGAATTCCAGTAATCGAGTAAACAAATTTTCCTAATCTTTCTGTTCAAGCGCCATCTAC,0.477 RPM ratio (pull-down/input)
12,GATGATTGTTCTCCCAGCTGATGAATTGTACGTATCGAGTAAACAAATTTTCCTAATCTTTCTGTTCAAGCGCCATCTAC,0.769 RPM ratio (pull-down/input)
13,GATGATTGTTCTCCCAGCTGATGAATTGTGGTTTTCGAGTAAACAAATTTTCCTAATCTTTCTGTTCAAGCGCCATCTAC,2.03 RPM ratio (pull-down/input)
14,GATGATTGTTCTCCCAGCTGATGAATTGTTCCATTCGAGTAAACAAATTTTCCTAATCTTTCTGTTCAAGCGCCATCTAC,0.579 RPM ratio (pull-down/input)
15,GATGATTGTTCTCCCAGCTGATGAATTTGTTAGTTCGAGTAAACAAATTTTCCTAATCTTTCTGTTCAAGCGCCATCTAC,7.44 RPM ratio (pull-down/input)
16,GATGATTGTTCTCCCAGCTGATGAATTTCCTCCCTCGAGTAAACAAATTTTCCTAATCTTTCTGTTCAAGCGCCATCTAC,0.223 RPM ratio (pull-down/input)
17,GATGATTGTTCTCCCAGCTGATGAATTCACCTTATCGAGTAAACAAATTTTCCTAATCTTTCTGTTCAAGCGCCATCTAC,0.363 RPM ratio (pull-down/input)
18,GATGATTGTTCTCCCAGCTGATGAATTGACACATTCGAGTAAACAAATTTTCCTAATCTTTCTGTTCAAGCGCCATCTAC,0.772 RPM ratio (pull-down/input)

row,Sequence,binding signal
1,GATGATTGTTCTCCCAGCTGATGAATTTGCTTACTCGAGTAAACAAATTTTCCTAATCTTTCTGTTCAAGCGCCATCTAC,6.78 RPM ratio (pull-down/input)
2,GATGATTGTTCTCCCAGCTGATGAATTGCTTGGGTCGAGTAAACAAATTTTCCTAATCTTTCTGTTCAAGCGCCATCTAC,0.775 RPM ratio (pull-down/input)
3,GATGATTGTTCTCCCAGCTGATGAATTGCTTATGTCGAGTAAACAAATTTTCCTAATCTTTCTGTTCAAGCGCCATCTAC,1.87 RPM ratio (pull-down/input)
4,GATGATTGTTCTCCCAGCTGATGAATTGAGCATTTCGAGTAAACAAATTTTCCTAATCTTTCTGTTCAAGCGCCATCTAC,6.08 RPM ratio (pull-down/input)
5,GATGATTGTTCTCCCAGCTGATGAATTATTGCAGTCGAGTAAACAAATTTTCCTAATCTTTCTGTTCAAGCGCCATCTAC,1.18 RPM ratio (pull-down/input)
6,GATGATTGTTCTCCCAGCTGATGAATTGTGAGGCTCGAGTAAACAAATTTTCCTAATCTTTCTGTTCAAGCGCCATCTAC,0.816 RPM ratio (pull-down/input)
7,GATGATTGTTCTCCCAGCTGATGAATTGCGATGGTCGAGTAAACAAATTTTCCTAATCTTTCTGTTCAAGCGCCATCTAC,1.01 RPM ratio (pull-down/input)
8,GATGATTGTTCTCCCAGCTGATGAATTGGGTGTTTCGAGTAAACAAATTTTCCTAATCTTTCTGTTCAAGCGCCATCTAC,1.38 RPM ratio (pull-down/input)
9,GATGATTGTTCTCCCAGCTGATGAATTTTATTGATCGAGTAAACAAATTTTCCTAATCTTTCTGTTCAAGCGCCATCTAC,5.5 RPM ratio (pull-down/input)
10,GATGATTGTTCTCCCAGCTGATGAATTGTTTTGTTCGAGTAAACAAATTTTCCTAATCTTTCTGTTCAAGCGCCATCTAC,4.09 RPM ratio (pull-down/input)
11,GATGATTGTTCTCCCAGCTGATGAATTGGTTGGTTCGAGTAAACAAATTTTCCTAATCTTTCTGTTCAAGCGCCATCTAC,3.77 RPM ratio (pull-down/input)
12,GATGATTGTTCTCCCAGCTGATGAATTCTAGACCTCGAGTAAACAAATTTTCCTAATCTTTCTGTTCAAGCGCCATCTAC,0.236 RPM ratio (pull-down/input)
13,GATGATTGTTCTCCCAGCTGATGAATTTATTGTCTCGAGTAAACAAATTTTCCTAATCTTTCTGTTCAAGCGCCATCTAC,6.72 RPM ratio (pull-down/input)
14,GATGATTGTTCTCCCAGCTGATGAATTTTTTTGATCGAGTAAACAAATTTTCCTAATCTTTCTGTTCAAGCGCCATCTAC,0.23 RPM ratio (pull-down/input)
15,GATGATTGTTCTCCCAGCTGATGAATTACGCGCATCGAGTAAACAAATTTTCCTAATCTTTCTGTTCAAGCGCCATCTAC,1.54 RPM ratio (pull-down/input)
16,GATGATTGTTCTCCCAGCTGATGAATTTGGTTAATCGAGTAAACAAATTTTCCTAATCTTTCTGTTCAAGCGCCATCTAC,0.489 RPM ratio (pull-down/input)
17,GATGATTGTTCTCCCAGCTGATGAATTTATCCGTTCGAGTAAACAAATTTTCCTAATCTTTCTGTTCAAGCGCCATCTAC,0.58 RPM ratio (pull-down/input)
18,GATGATTGTTCTCCCAGCTGATGAATTGCCCAAATCGAGTAAACAAATTTTCCTAATCTTTCTGTTCAAGCGCCATCTAC,0.385 RPM ratio (pull-down/input)
